Most compounds without a hit are left out; they make up all but 1.7% or so of the library.
TRHR agonist: TRH receptor (human) agonism. TRHR cells, calcium flux fluo-8, FDSS agonist mode. hit rate 0.18% among 360,000. activation, % at 2 µM. P34981; in the data active means activation above about 30%
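Read-out: compound-evoked intracellular calcium rise in TRHR cells, fluo-8 dye, kinetic FDSS fluorescence at 1 s/cycle following a 10-cycle baseline. Cells cultured overnight before dye loading (30 min–1.5 h, RT).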
TRHR enhancer: allosteric enhancers of human TRH receptor; TRHR cells, fluo-8 calcium fluorescence, EC20 TRH enhancement; enhancement, % at 2 µM; hit rate 0.66% among 360,000; AID 493056; in the data active means enhancement above about 30%
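TRHR-expressing cells loaded with fluo-8 calcium dye were read kinetically (ex 480/em 530) during compound addition, then stimulated with an EC20 of TRH (10 nM final). Enhancement of the Gq-mediated intracellular calcium response was scored.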
KCNH2 WT inh: blocks the wildtype human KCNH2 potassium channel; hit rate 0.37% among 340,000; U2OS, BacMam KCNH2, thallium flux FluxOr; stronger effect = lower value; activity change, % at 1.84 µM; Q12809;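 active means maximum activity change below -70%; inconclusive means maximum activity change between -70% and -50%; inactive means maximum activity change above -50%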
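U2OS cells transduced with wild-type KCNH2 virus are loaded with FluxOr dye for 45 min, and thallium flux is measured in kinetic reads before and after stimulation buffer. Rate constants are normalized to DMSO controls.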
TRPML1 ag: agonists of human TRPML1 channel | hit rate 0.12% among 410,000 | Q9GZU1 | activation, % (no concentration beside the values) | TRPML1-expressing cells, Ca2+ dye fluorescence, FDSS | AID 624414; in the data active means activation above about 50%; inconclusive means mostly about 30% to 49%
Target sequence (Q9GZU1 whole entry, looked up): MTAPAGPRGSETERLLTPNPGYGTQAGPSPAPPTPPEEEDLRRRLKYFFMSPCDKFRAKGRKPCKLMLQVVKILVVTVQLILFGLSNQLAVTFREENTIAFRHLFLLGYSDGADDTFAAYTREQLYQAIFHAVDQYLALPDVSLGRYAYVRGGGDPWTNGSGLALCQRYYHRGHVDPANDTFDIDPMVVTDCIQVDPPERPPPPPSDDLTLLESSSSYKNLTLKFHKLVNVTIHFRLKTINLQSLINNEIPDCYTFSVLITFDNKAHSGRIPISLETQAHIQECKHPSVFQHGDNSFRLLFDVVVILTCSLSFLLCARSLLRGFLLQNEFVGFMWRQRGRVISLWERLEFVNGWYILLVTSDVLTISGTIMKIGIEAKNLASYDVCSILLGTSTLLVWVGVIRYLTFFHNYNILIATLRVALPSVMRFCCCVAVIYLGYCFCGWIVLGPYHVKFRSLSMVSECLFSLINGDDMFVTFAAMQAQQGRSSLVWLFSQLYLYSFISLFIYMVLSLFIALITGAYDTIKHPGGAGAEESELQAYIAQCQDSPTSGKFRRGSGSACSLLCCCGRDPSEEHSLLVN
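In this qHTS format, compounds were pin-transferred onto Ca8-dye-loaded TRPML1-DL cells induced with Tet overnight, and intracellular Ca2+ fluorescence was recorded kinetically for 110 s after a 10 s baseline. A subsequent 4uM final 54-4 (EC80) addition followed by a second 110 s read served as the antagonist phase.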
TRPML1 inh: blocks the human TRPML1 channel. Q9GZU1. TRPML1-inducible cells, Ca2+ dye fluorescence, FDSS; stronger effect = lower value; inhibition of EC80 agonist-evoked calcium signal. activity change, negative = inhibition, % (no concentration beside the values). hit rate 0.02% among 390,000. AID 624415; in the data active means activity change below about -50%; inconclusive means between about -30% and that limit;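 further: stimulus is agonist 54-4 at its EC80 concentration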
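TRPML1-DL cells, Tet-induced overnight (~16 h, 37 °C) at 1,500 cells/well, were loaded with Ca8 no-wash dye plus quencher for 45-90 min at room temperature. Compounds were pinned during FDSS kinetic reading; agonist 54-4 at EC80 (4 uM final) then added.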
KCNH2 3.1 inh: inhibitors of human KCNH2 3.1 potassium channel isoform. hit rate 0.95% among 340,000. activity change, % (tested at about 1.8 µM). U2OS KCNH2 3.1, thallium flux FluxOr; stronger effect = lower value;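 active means maximum activity change below -70%; inconclusive means maximum activity change from -70% to -50%; inactive means maximum activity change above -50%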;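 further: thallium influx rate constant from kinetic fluorescence after stimulation buffer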
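Normalized rate constant (relative to positive and negative DMSO controls) derived from a 2 min kinetic fluorescence read after stimulation; U2OS cells expressing the 3.1 isoform via virus at 1.77 x 10^8 /mL.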
Each line names hits and unclear results; the compound was inactive in the other large screens.

O=C(NCCCn1ccnc1)/C(=C\c1ccc(Br)cc1)NC(=O)c1ccccc1	KCNH2 WT inh -125, KCNH2 3.1 inh -104
CCn1nnnc1-c1ccc(OC)c(S(=O)(=O)Nc2ccccc2OC)c1	KCNH2 WT inh -78 (no result: TRHR agonist, TRHR enhancer)
Cc1ccc(-c2csc(N3CCC[C@@H]3C(=O)NCCn3c(-c4ccncc4)nc4ccccc43)n2)cc1	KCNH2 3.1 inh -105.4
COC(=O)C1=C(C)N(C2CCCCC2)C(=O)/C1=C\c1cccs1	TRHR enhancer 40
COc1ccc(C(OCC(O)CN(C)C2CCCCC2)c2ccc(OC)cc2)cc1 (centres undefined)	none
COCCCN(C(=S)Nc1cccc(Cl)c1)C(C)c1ccncc1 (centres undefined)	TRHR enhancer 37
Cc1nonc1C1CCCN1Cc1nc(-c2ccccc2Cl)oc1C (centres undefined)	KCNH2 3.1 inh -94
COCCCN(C(=O)Nc1cccc(Cl)c1)C(C)c1ccccn1 (centres undefined)	none (no result: KCNH2 3.1 inh)
Cc1[nH]c2ccccc2c1C(=O)C(C)OC(=O)c1ccccc1NCCO (centres undefined)	none
CCCCCCCCN1C(=O)[C@H](CC(=O)N2CCCCC2)C[C@@]2(C(=O)OC)CCCCC=C12	none (no result: TRHR agonist, TRHR enhancer, KCNH2 WT inh, TRPML1 inh, KCNH2 3.1 inh)
COc1ccc(Cc2nnc(SCC(=O)NC3(C#N)CCCCC3)n2N)cc1	none
O=C(Cc1ccc(Cl)cc1)NNC(=O)c1ccco1	none
COC(=O)C(Cc1ccccc1)NC(=O)CCCC(=O)NCc1cccc(OC)c1 (centres undefined)	KCNH2 WT inh -70
CC(C)c1ccc(CNC(=O)C(=O)NCCCn2ccnc2)cc1	TRHR enhancer 32
COCCNC(=O)CN1C(=O)COc2ccc(S(=O)(=O)N3CCCC3)cc21	TRHR enhancer 32.6 (no result: KCNH2 WT inh, KCNH2 3.1 inh)
O=C(NCc1ccccn1)c1ccccc1OCc1ccc(F)cc1	KCNH2 3.1 inh -101
CCn1cc(C(=O)OCC(=O)Nc2cccc(C(C)=O)c2)c(=O)c2ccc(C)nc21	none (no result: KCNH2 WT inh, KCNH2 3.1 inh)
O=C(/C=C/c1ccccc1)C1=C(O)C(=O)N(CCO)C1c1ccc2c(c1)OCO2 (centres undefined)	TRHR enhancer 36
Cc1ccccc1Nc1nc(C#N)nc(NC2CCCC2)n1	none (no result: KCNH2 WT inh, TRPML1 ag, TRPML1 inh, KCNH2 3.1 inh)
Nc1ccc2ncccc2c1	KCNH2 3.1 inh -118
CN1/C(=C\C=C2/SC(=S)NC2=O)C(C)(C)c2ccccc21	TRHR agonist 83, TRPML1 ag 85
NS(=O)(=O)c1cccc(NC(=O)COc2ccc([N+](=O)[O-])cc2)c1	TRHR enhancer 33
CN1C(=CC=C2C=C(I)C(=O)C(I)=C2)C(C)(C)c2ccccc21	none
CCOc1ccc(S(=O)(=O)NNS(=O)(=O)c2ccc(C)cc2C)cc1	none
CCOC(=O)C1(Cc2cccc(OC)c2)CCCN(Cc2cnn(C)c2)C1 (centres undefined)	none
COc1ccc(C(=O)NC2CC2)cc1OC1CCN(Cc2ccc(F)cc2)CC1	KCNH2 WT inh inconclusive, KCNH2 3.1 inh inconclusive
O=C(N/N=C/c1ccccc1)C1CCCN1C(=O)c1cc([N+](=O)[O-])cc([N+](=O)[O-])c1 (centres undefined)	none
O=C(Cc1c(F)cccc1Cl)N/N=C/c1cccnc1	none
CC(=O)c1c(C)oc2c1cc(NS(=O)(=O)c1ccc(C(C)(C)C)cc1)c1ccccc12	none (no result: KCNH2 WT inh, KCNH2 3.1 inh)
Cc1cccc(N/C(=N/S(=O)(=O)c2ccccc2)c2ccccc2)n1	none
N=c1oc2c3c4c(cc2cc1C(=O)Nc1ccccc1)CCCN4CCC3	TRHR agonist 94, KCNH2 WT inh -223, KCNH2 3.1 inh -85
CCCCCN1CSC(=S)N(Cc2ccccc2)C1	KCNH2 WT inh -74
CN(C)S(=O)(=O)c1ccc(Cl)c(NC(=O)CN2C(=O)NC3(CCc4ccccc43)C2=O)c1 (centres undefined)	none
CCOC(=O)N1CCN(C(=O)CCn2c(=S)[nH]c3ccsc3c2=O)CC1	TRHR enhancer 39
Cc1ncc(C[n+]2csc(CCOC(=O)CC34CC5CC(CC(C5)C3)C4)c2C)c(N)n1	KCNH2 3.1 inh -126.7
COc1ccc(C2=NN(c3ccc(C=O)cc3)C(c3ccccc3)C2)cc1 (centres undefined)	none
COc1ccc(C(=O)NC2CC2)cc1OC1CCN(Cc2ccccc2)CC1	none (no result: KCNH2 3.1 inh)
O=C(Nc1cccc(-n2cnnn2)c1)c1ccoc1COc1ccc(Cl)cc1	KCNH2 WT inh inconclusive, KCNH2 3.1 inh -74
CC(=O)c1c(C)[nH]c(C(=O)NCc2ccccc2Cl)c1C	TRHR enhancer 34
CCCn1c(-c2cccc(F)c2)nc2c1c(=O)[nH]c(=O)n2Cc1ccccc1	none
COc1cccc(C2CC(C(F)(F)F)n3ncc(C(=O)NCc4ccco4)c3N2)c1 (centres undefined)	TRHR enhancer 32
CC(=O)Nc1ccc(S(=O)(=O)N2CCN=C2SCc2ccccc2C)cc1	none
O=C(COC(=O)c1cc(Cl)ccc1[N+](=O)[O-])NCc1ccc(Cl)cc1Cl	TRHR enhancer 39

Screening results: PubChem BioAssay, National Center for Advancing Translational Sciences (NCATS)
